For assay [1], the system named is Plasmodium falciparum Sir2 (PF13_0152, Sir2A). Nature of the assay: Plasmodium falciparum Sir2A binding compounds – biochemical, small-molecule microarray, 635 nm fluorescence, primary screen (AID 1098).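 Further: score merges spot fluorescence intensity with its signal-to-noise ratio.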 Particulars: fluorescence 635 nm, higher = more signal.
A short description of assay [2]: probe aDKK1 binding to arrayed compounds – biochemical, biotinylated probe, 635/667 nm fluorescence, primary screen (AID 1099).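 Further: score merges 667nm spot fluorescence with signal to noise across triplicate slides.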 Particulars: small-molecule microarray, higher = more signal.
Assay [3] can be described thus: probe aCHRDL2 binding to arrayed compounds – biochemical, biotinylated probe, 635/667 nm fluorescence, primary screen (AID 1100). Particulars: small-molecule microarray, higher = more signal.
Assay [4] can be described thus: change in splice reporter luminescence, either direction, cell-based, HEK293, spliceosome inhibition project, primary screen (AID 1101).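 Further: HEK293 cells carrying a splicing-competent luciferase reporter gene; test concentration not given here.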 Particulars: HEK293 splicing luciferase reporter, 24 h, higher = more signal, called active from +8 up or from −8 down. For orientation: Reporter assays use an easily measured gene product as a stand-in for the process of interest.

Assay [5] deals with Fibroblast growth factor 10 (Homo sapiens) (UniProt O15520). Nature of the assay: compounds binding fibroblast growth factor 10 – biochemical, small-molecule microarray, 635 nm fluorescence, primary screen (AID 1102). Particulars: FGF10 binding, fluorescence 635 nm, higher = more signal.
Assay [6] deals with glycogen synthase kinase-3 (GSK3A per assay name; protocol says GSK3B). Briefly: compounds binding glycogen synthase kinase-3 – biochemical, small-molecule microarray, 635 nm fluorescence, GSK3A, primary screen (AID 1103). Further: the record names both GSK3A and GSK3B. Particulars: fluorescence 635 nm, higher = more signal.
Assay [7] deals with Epidermal growth factor receptor (Homo sapiens) (UniProt P00533). Briefly: compounds binding epidermal growth factor receptor – biochemical, small-molecule microarray, 635 nm fluorescence, primary screen (AID 1104).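 Further: score merges 667 nm emission intensity with spot signal to noise over triplicate slides.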 Particulars: EGFR binding, higher = more signal.
In assay [8] the target is Follistatin-related protein 3 (Homo sapiens) (UniProt O95633). Nature of the assay: compounds binding follistatin-related protein 3 – biochemical, small-molecule microarray, 635 nm fluorescence, primary screen (AID 1105).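 Further: score merges emission near 667 nm and signal to noise per printed spot across three slides.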 Particulars: FSTL3 binding, higher = more signal.
The target in assay [9] is Dickkopf-related protein 1 (Homo sapiens) (UniProt O94907). Nature of the assay: small molecules binding DKK1 protein – biochemical, small-molecule microarray, 635 nm fluorescence scan, primary screen (AID 1106).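 Further: score merges emission near 667 nm with signal to noise over three replicate slides.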 Particulars: higher = more signal.
Assay [10] deals with Inhibin beta A chain (activin A). Briefly: small molecules binding activin A – biochemical, small-molecule microarray, 635 nm fluorescence scan, primary screen (AID 1107).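 Further: mouse activin A protein probed at 4.33 µg/mL on printed slides; score merges bound-protein fluorescence near 667 nm with spot signal-to-noise.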 Particulars: INHBA, higher = more signal.
For assay [11], the system named is Human papillomavirus type 1a protein E7 (residues 44-93). Nature of the assay: small molecules binding HPV E7 44-93 – biochemical, small-molecule microarray, residues 44-93, 635 nm fluorescence, primary screen (AID 1108).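 Further: E7 fragment applied at 1 µg/mL in TBST for 1 h at 4 C; score combines spot fluorescence with its signal to noise ratio.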 Particulars: fluorescence 635 nm, higher = more signal.
Assay [12] in a line: hepatitis C replication reporter changes, two-sided – Huh7 cells, luciferase reporter, HCV replication inhibitor project, primary screen (AID 1109).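 Further: huh7 hepatoma cells harbouring a luciferase neomycin HCV replicon reporter; luciferase luminescence as measure of HCV replicon replication; test concentration not given here.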 Particulars: Huh7 HCV replicon luciferase reporter, 48 h; higher = more signal.
Assay [13] has as its target Left-right determination factor 2 (Homo sapiens) (UniProt O00292). Briefly: small molecules binding LEFTY2 protein – biochemical, small-molecule microarray, 635 nm fluorescence scan, primary screen (AID 1110). Particulars: higher = more signal.
The target of assay [14] is Calmodulin-1 (Homo sapiens) (UniProt P0DP23). Briefly: small molecules binding calmodulin-1 with EGTA – biochemical, small-molecule microarray, Cy5-labelled CALM1, profiling panel (AID 1111).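 Further: labelled calmodulin applied in Tris saline Tween buffer holding calcium plus EGTA and DTT.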 Particulars: Cy5-CALM1 binding fluorescence, higher = more signal.
For assay [15] the target is unchanged. Nature of the assay: small molecules binding Ca-loaded calmodulin-1 – biochemical, small-molecule microarray, Cy5-labelled CALM1, plus calcium, artefact control for SMM control-protein annotation, profiling panel (AID 1112).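 Further: score merges spot fluorescence with signal to noise from triplicate slides.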 Particulars: Cy5-CALM1 binding fluorescence, higher = more signal.
Assay [16] can be described thus: probe aWnt5a binding to arrayed compounds – biochemical, biotinylated probe, 635/667 nm fluorescence, primary screen (AID 1113).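 Further: score merges 667 nm fluorescence intensity with signal-to-noise per printed feature.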 Particulars: small-molecule microarray, higher = more signal.
Assay [17] is described as follows: probe aShh binding to arrayed compounds – biochemical, biotinylated probe, 635/667 nm fluorescence, primary screen (AID 1114).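 Further: probe is biotin-labelled aShh protein from a stem cell growth factor screen; measures binding of labelled protein to compounds printed on the slide; score merges feature fluorescence at 667 nm with signal-to-noise.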 Particulars: small-molecule microarray, higher = more signal.
Assay [18] in a line: probe aNog binding to arrayed compounds – biochemical, biotinylated probe, 635/667 nm fluorescence, primary screen (AID 1115).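 Further: probe is biotinylated aNog protein used at 0.15 µg/mL for 1 h at 4 C; z-score combines 667 nm fluorescence of each spot with its signal to noise.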 Particulars: small-molecule microarray, higher = more signal.
For assay [19], the target named is Torsin-1A-interacting protein 1 (Homo sapiens) (UniProt Q5JTV8). Nature of the assay: compound microarray binding of lysate hLAP1 – cell lysate, small-molecule microarray, COS7 lysate, 635/667 nm fluorescence, primary screen (AID 1116). Particulars: 635 nm fluorescence, higher = more signal.
Assay [20] concerns the target Alpha-bungarotoxin (Bungarus multicinctus) (UniProt P60615). Briefly: compounds binding labelled alpha-BTX control protein – biochemical, small-molecule microarray, Alexa647 label, 635/667 nm fluorescence, artefact control for SMM control protein annotation, profiling panel (AID 1117). Particulars: alpha-BTX-A647 binding fluorescence, higher = more signal.

Activity calls are given as the source filed them.

Chain of Follistatin-related protein 3 (Homo sapiens) (O95633 whole entry, looked up): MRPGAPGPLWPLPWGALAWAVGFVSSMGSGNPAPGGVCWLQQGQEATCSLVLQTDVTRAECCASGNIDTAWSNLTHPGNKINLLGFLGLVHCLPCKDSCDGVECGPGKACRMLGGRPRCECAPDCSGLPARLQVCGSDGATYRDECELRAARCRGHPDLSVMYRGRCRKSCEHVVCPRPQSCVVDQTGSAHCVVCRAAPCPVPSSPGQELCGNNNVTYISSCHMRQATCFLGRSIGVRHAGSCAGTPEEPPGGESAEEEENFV
Chain of Dickkopf-related protein 1 (Homo sapiens) (O94907 whole entry, looked up): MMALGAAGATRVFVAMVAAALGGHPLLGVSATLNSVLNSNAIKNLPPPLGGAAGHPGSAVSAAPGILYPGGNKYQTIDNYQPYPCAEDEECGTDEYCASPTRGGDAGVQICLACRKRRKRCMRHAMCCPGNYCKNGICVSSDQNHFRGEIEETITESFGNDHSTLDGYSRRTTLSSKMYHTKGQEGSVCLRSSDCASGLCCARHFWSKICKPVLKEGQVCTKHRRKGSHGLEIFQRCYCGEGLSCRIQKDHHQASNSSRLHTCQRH
Chain of Alpha-bungarotoxin (Bungarus multicinctus) (P60615 whole entry, looked up): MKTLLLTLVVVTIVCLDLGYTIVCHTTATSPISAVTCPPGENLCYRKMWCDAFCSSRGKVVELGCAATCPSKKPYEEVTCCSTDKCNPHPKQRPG
Chain of Fibroblast growth factor 10 (Homo sapiens) (O15520 whole entry, looked up): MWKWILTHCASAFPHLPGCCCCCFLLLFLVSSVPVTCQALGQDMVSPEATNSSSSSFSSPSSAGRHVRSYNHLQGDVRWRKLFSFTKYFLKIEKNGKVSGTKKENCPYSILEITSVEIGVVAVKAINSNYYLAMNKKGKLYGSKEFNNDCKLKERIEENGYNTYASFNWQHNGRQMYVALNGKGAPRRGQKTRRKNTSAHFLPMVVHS
Chain of Torsin-1A-interacting protein 1 (Homo sapiens) (Q5JTV8 whole entry, looked up): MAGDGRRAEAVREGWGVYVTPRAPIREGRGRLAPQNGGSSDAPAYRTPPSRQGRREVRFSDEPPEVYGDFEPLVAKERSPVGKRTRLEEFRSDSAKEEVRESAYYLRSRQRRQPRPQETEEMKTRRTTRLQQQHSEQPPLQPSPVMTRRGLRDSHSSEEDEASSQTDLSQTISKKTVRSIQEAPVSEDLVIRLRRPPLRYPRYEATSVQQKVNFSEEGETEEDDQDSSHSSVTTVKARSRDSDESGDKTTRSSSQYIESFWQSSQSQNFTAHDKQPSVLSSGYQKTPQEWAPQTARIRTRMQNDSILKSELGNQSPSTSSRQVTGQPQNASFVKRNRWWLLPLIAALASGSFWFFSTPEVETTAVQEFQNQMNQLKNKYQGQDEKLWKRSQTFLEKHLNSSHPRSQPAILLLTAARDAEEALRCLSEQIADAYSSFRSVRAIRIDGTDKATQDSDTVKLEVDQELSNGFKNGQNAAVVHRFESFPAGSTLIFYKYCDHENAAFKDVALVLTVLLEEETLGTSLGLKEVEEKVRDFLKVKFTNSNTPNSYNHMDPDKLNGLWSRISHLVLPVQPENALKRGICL
Chain of Left-right determination factor 2 (Homo sapiens) (O00292 whole entry, looked up): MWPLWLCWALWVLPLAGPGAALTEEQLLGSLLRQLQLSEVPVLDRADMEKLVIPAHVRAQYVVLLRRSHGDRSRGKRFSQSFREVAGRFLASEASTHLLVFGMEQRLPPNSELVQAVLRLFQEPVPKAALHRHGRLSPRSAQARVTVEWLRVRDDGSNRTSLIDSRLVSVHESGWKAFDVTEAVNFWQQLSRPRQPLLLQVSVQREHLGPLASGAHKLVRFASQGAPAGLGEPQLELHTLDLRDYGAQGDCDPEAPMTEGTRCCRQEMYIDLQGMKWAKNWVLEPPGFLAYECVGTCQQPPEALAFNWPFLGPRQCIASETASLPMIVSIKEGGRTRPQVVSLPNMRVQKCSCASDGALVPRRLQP
Chain of Epidermal growth factor receptor (Homo sapiens) (P00533 whole entry, looked up): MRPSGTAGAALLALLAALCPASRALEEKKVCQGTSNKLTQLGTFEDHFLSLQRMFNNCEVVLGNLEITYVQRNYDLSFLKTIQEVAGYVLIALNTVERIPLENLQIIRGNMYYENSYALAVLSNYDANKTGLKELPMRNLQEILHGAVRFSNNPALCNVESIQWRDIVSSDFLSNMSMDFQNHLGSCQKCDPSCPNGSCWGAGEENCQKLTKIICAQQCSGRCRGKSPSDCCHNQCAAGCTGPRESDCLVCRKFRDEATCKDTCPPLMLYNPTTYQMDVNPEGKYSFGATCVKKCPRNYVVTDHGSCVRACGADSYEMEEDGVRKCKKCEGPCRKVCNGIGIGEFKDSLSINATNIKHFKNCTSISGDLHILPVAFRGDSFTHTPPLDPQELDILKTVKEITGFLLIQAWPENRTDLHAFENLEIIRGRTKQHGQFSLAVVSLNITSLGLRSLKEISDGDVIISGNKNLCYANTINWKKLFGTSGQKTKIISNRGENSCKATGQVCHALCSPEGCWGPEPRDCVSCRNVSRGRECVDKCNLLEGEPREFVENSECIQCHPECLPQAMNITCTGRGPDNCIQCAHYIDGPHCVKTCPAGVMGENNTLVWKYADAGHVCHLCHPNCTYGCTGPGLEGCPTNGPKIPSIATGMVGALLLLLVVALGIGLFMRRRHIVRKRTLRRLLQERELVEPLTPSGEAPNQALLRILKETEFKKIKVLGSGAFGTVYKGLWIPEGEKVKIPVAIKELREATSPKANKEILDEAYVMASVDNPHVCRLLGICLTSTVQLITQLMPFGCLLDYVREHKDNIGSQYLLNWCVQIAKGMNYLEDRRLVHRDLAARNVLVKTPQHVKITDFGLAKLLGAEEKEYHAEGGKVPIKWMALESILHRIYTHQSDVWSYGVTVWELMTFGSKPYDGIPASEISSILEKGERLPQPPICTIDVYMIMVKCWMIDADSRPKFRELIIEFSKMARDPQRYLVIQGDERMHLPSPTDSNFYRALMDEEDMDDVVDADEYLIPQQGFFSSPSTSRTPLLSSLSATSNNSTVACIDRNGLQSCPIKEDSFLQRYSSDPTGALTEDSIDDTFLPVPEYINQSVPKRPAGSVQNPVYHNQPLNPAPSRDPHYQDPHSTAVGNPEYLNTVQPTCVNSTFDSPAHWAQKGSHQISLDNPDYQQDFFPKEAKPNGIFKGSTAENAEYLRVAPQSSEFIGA

Consider `C=C[C@H](C)[C@@H](OC(=O)Nc1ccc(SC)cc1)c1ccc(OCCO)cc1`, for which the composite z-score in assay [1] is 1.11; in assay [2] it was -0.189; in [3], 0.529; in assay [5], 1.02; in assay [6], 0.321; in [7] it was -0.359. The composite z-score in [8] was 0.379; in [9], -0.395; in assay [10], 0.246; in [11], 1.3; in assay [13], -0.396; in assay [14], 0.19. Further, the composite z-score was 0.601 in [15]; -0.0792 in assay [16]; -0.0643 in assay [17]; 0.958 in [18]; 0.248 in assay [19]; 0.438 in assay [20]. In addition, the z-score in assay [4] was -1.36 (inactive); in [12], -0.931.

With `CN1C2C=C(c3ccc(CO)cc3)C(C3C(=O)N(C(N)=O)C(=O)C32)C1C1CC1` (stereo not given), the composite z-score is 0.261 in [1]; -0.202 in assay [2]; 0.0427 in [3]; -0.241 in [5]; -0.32 in assay [6]; -0.127 in [7]. Besides, the composite z-score was -0.722 in assay [8]; -0.188 in [9]; -0.586 in assay [10]; 0.249 in assay [11]; -0.423 in assay [13]; -0.273 in assay [14]. In addition, the composite z-score is -0.915 in [15]; -0.176 in [16]; -0.229 in assay [17]; -0.226 in assay [18]; 0.192 in assay [19]; 0.334 in assay [20]. In addition, the z-score in assay [4] was 0.0567 (inactive); in assay [12], -0.31.

Turning to `COCCOC(=O)N1C(=O)[C@@]2(c3cc(C#CC4(O)CCCCCC4)ccc31)[C@H](C(N)=O)[C@H]1C(=O)O[C@H](c3ccccc3)[C@H](c3ccccc3)N1[C@@H]2c1ccc(OCCO)cc1`, the composite z-score in assay [1] is 0.804; in assay [2], 0.527; in assay [3], 0.668; in [5] it was 0.99; in assay [6], 1.28; in [7], 0.484. Moreover, the composite z-score in assay [8] is 0.974; in assay [9], 0.338; in [10] it was 0.725; in [11] it was 0.688; in assay [13] it was 0.73; in assay [14] it was 1.49. Besides, the composite z-score in assay [15] is 0.527; in [16] it was -0.0364; in [17], 0.407; in [18] it was 0.176; in assay [19], 0.883; in [20] it was 1.61. In addition, the z-score in [4] was -0.0691 (inactive); in [12], -2.61.

`CC(C)N1C(=O)[C@@]2(Cc3ccccc31)c1ccccc1C(=O)N(Cc1ccccc1)[C@H]2c1ccc(CO)cc1`: the composite z-score in assay [1] was 0.0154; in [2], -1.02; in [3], -1.01; in assay [5] it was 0.368; in [6], 0.241; in assay [7], -0.162. Moreover, the composite z-score in assay [8] is 0.245; in [9] it was 0.355; in assay [10] it was 0.931; in assay [11], 0.256; in assay [13], 0.159; in [14] it was -0.439. The composite z-score is -0.445 in assay [15]; -0.124 in assay [16]; -0.64 in [17]; -0.218 in assay [18]; 0.0896 in assay [19]; 0.648 in [20]. Besides, the figures for the z-score in assay [4] and in assay [12] were 0.144 (inactive) and -0.656, respectively.

Turning to `O=C1NC(=O)C2C1C=CC(C(O)c1ccc(F)cc1)N2Nc1ccc(Cl)cc1Cl` (stereo not given), the composite z-score is -0.315 in [1]; 0.96 in [2]; 1.12 in [3]; 0.327 in assay [5]; -0.923 in [6]; -0.416 in [7]. Moreover, the composite z-score in assay [8] was -0.194; in assay [9], -0.459; in assay [10], 0.924; in [11], 0.379; in assay [13], -0.752; in assay [14], 0.805. In addition, the composite z-score is 1 in assay [15]; -0.0403 in assay [16]; 0.867 in [17]; 0.993 in assay [18]; 0.68 in assay [19]; 0.712 in assay [20]. Moreover, the z-score in assay [4] was 1.65 (inactive); in assay [12] it was -0.659.
